Data as given in PubChem BioAssay AID1445 (SRMLSC, 2008).
The campaign covered roughly 220,000 compounds. About 910 (0.41%) were called active.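 The calls were made as follows: active = primary inhibition above the hit cutoff, then over 50% inhibition at one or more dose response concentrations (cut at about 23% in these data, passing the limit was not always enough); inconclusive = conflicting primary data, or primary hits not chosen for dose response; inactive = low primary inhibition, or under 50% at every dose.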 Only a selection was taken, and actives are over-represented in it overall. Potency and affinity values are given separately.

target: Aminopeptidase N (Plasmodium falciparum (isolate 3D7)) (UniProt O96935); assay: P. falciparum M1AAP inhibitors, biochemical, fluorogenic H-Leu-NHMec substrate, 1536-well (AID 1445); settings: recombinant M1AAP, H-Leu-NHMec fluorogenic kinetic assay; at 30 µM, stronger effect = higher value unless noted;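 also: plate controls were DMSO full reaction for no effect and no enzyme background for full effect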
Sequence (O96935 whole entry, looked up): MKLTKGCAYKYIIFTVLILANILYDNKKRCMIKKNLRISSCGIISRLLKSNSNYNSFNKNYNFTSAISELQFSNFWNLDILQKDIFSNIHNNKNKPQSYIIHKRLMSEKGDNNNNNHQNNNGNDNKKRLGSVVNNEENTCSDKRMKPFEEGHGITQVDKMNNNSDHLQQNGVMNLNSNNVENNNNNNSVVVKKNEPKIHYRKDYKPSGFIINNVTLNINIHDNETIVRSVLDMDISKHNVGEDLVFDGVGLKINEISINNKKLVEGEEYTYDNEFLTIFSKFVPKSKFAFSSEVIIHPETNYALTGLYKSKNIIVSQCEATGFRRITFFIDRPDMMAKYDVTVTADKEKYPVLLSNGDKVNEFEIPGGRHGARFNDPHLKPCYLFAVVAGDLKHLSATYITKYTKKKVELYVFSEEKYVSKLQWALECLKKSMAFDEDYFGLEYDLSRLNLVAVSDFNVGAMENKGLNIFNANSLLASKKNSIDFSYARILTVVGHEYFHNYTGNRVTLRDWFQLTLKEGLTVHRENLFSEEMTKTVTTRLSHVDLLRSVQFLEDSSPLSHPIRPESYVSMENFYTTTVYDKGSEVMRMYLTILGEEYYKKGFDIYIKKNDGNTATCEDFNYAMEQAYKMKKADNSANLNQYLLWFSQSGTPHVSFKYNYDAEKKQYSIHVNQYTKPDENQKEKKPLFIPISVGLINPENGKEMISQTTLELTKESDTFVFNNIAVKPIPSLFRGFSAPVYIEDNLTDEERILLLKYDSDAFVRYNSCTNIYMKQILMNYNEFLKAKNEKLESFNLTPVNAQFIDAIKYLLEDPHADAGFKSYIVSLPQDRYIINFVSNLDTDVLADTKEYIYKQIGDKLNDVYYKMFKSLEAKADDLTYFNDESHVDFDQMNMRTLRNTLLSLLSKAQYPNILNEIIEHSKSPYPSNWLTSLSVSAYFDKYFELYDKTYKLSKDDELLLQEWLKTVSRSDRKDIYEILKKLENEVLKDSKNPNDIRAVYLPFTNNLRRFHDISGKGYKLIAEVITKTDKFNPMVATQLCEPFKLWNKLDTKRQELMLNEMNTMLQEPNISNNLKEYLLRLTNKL

Structure (SMILES) | inhibition
CCOc1cc(/C=C(/C#N)c2nc3ccccc3[nH]2)ccc1Oc1ccc([N+](=O)[O-])cn1 | 1.44% (inactive)
CC(c1ccccc1)n1c(Cn2ncc3ccccc3c2=O)n[nH]c1=S (stereo unspecified) | 7.12% (inactive)
CN(Cc1c(F)cccc1Cl)c1ccc(S(=O)(=O)N2CCOCC2)cn1 | -2.07% (inactive)
CCCCc1cc(=O)oc2cc(OCc3cc(OC)c(OC)c(OC)c3)c(Cl)cc12 | -3.71% (inactive)
CC(C)CC1C(C#N)=C(N)Oc2n[nH]c(-c3cccs3)c21 (stereo unspecified) | -0.26% (inactive)
O=C(Cc1ccccc1)NS(=O)(=O)c1ccc(N=NN2CCOCC2)cc1 | 12.9% (inactive)
N#Cc1nc(-c2ccco2)oc1NCCCN1CCOCC1 | 6.97% (inactive)
COC(=O)c1c[nH]n2c(=O)c(Cl)c(C)nc12 | 0.19% (inactive)
Cc1onc(-c2ccccc2)c1NC(=O)Nc1c(-c2ccccc2)noc1C | 5.84% (inactive)
CCC(C)Sc1nc2c(c(=O)n1C)SC(C)C2 (stereo unspecified) | 23.5% (active)
O=C(CNC(=O)c1ccccc1)N/N=C/c1cn[nH]c1-c1ccccc1 | 4.33% (inactive)
COC(=O)Cc1cc(=O)oc2cc(OC)ccc12 | 1.65% (inactive)
COc1ccc(/C=C2/C(=N)N3C(=NC2=O)Sc2cc(S(C)(=O)=O)ccc23)cc1OC | 4.37% (inactive)
O=C1c2oc3ccc(F)cc3c(=O)c2C(c2cccc(O)c2)N1CCCN1CCOCC1 (stereo unspecified) | -3% (inactive)
Nc1c(S(=O)(=O)c2ccccc2)c2nc3ccccc3nc2n1Cc1ccco1 | 21.5% (inactive)
N/C(=N\OC(=O)CCCOc1ccccc1)c1ccc([N+](=O)[O-])cc1 | 6.54% (inactive)
Cc1cc2c(C)c(C)c(=O)[nH]c2cc1N | 25.2% (active)
O=C(O)CCC(=O)N1N=C(c2ccco2)CC1c1cccs1 (stereo unspecified) | -6.29% (inactive)
O=C(CSc1ccc2nnc(-c3ccncc3)n2n1)Nc1ccc2c(c1)OCO2 | 5.11% (inactive)
CCN1CCN(C(=O)C2CCN(Cc3cc(Cl)ccc3O)CC2)CC1 | 0.1% (inactive)
CCN1CCN(C(c2cc3cc4c(cc3[nH]c2=O)OCO4)c2nnnn2C(C)(C)CC)CC1 (stereo unspecified) | 12.6% (inactive)

Structure (SMILES) | inhibition
COc1ccc(NS(=O)(=O)c2cc(NC(=O)c3ccccc3F)ccc2N2CCCC2)cc1 | 3.17% (inactive)
CCOC(=O)c1c(-c2ccc(OC)cc2)csc1NC(=O)CSc1ccccc1 | 9.31% (inactive)
CCN(CC)CCCNC(=O)c1ccc(N2CCCCC2)c(NS(=O)(=O)c2ccc(C)cc2)c1 | -3.11% (inactive)
Cc1cc(Oc2cc(N)cc([N+](=O)[O-])c2)ccc1Cl | 4.69% (inactive)
COC(=O)C1=C(C)NC(C)=C(C(=O)OC)C1c1ccc(-c2cccc([N+](=O)[O-])c2)o1 | 7.62% (inactive)
COCc1cc(C)nc(OCC(=O)N/N=C\c2cc(C)n(-c3cccc(C(F)(F)F)c3)c2C)c1C#N | 6.82% (inactive)
Oc1ccc2ccccc2c1CNc1cnc2ccccc2c1 | 24.4% (active)
Cc1cccc2cc(C#N)c(SCC#N)nc12 | 4.01% (inactive)
CC(=O)c1cccc(NC(=O)c2cc(-n3cnnc3)ccc2Cl)c1 | 6.6% (inactive)
COc1ccc(N=C2NC(=O)/C(=C/c3ccco3)S2)cc1 | 7.45% (inactive)
COc1ccccc1NC(=O)Cn1nc(Cc2cccnc2)c2ccccc2c1=O | 4.36% (inactive)
Cc1cccc(C(=O)NNC(=O)c2ccc(Cl)cc2)c1O | 27.7% (active)
CS(=O)(=O)C1=NSC2=NC(=O)/C(=C\c3cccn3-c3ccccc3Cl)C(=N)N21 | 12.3% (inactive)
Fc1cccc(Nc2nc(Cl)nc(Cl)n2)c1 | 8.99% (inactive)
CCOC(=O)c1ccc(Nc2nnc(C)c3ccccc23)cc1 | 6.41% (inactive)
CC1(c2ccc(OC(F)F)cc2)NC(=O)N(CC(=O)Nc2ccc3c(c2)OCO3)C1=O (stereo unspecified) | 22.2% (inactive)
CCOc1cc(CNc2ccc(O)cc2)cc(Br)c1OCc1ccccc1F | 25.5% (active)
NS(=O)(=O)c1cccc(NC(=O)COC(=O)CC2CC3CCC2C3)c1 (stereo unspecified) | -2.75% (inactive)
COc1ccc(NC(=O)C2OC3OC(C)(C)OC3C3OC(C)(C)OC23)cc1 (stereo unspecified) | 6.98% (inactive)
O=C(CCc1ccc(O)cc1)NNC(=S)NCCc1ccccc1 | -1.96% (inactive)
Cc1cc(C(=O)OCC(=O)NCc2ccc(Cl)cc2)c(C)o1 | -6.7% (inactive)

Structure (SMILES) | inhibition
O=c1[nH]c2ccc(NS(=O)(=O)c3ccc(Cl)cc3)cc2[nH]1 | 7.26% (inactive)
CCO/N=C(/C)c1c(O)cc(C(C)(C)C)n(-c2ccccc2)c1=O | 1.22% (inactive)
COc1ccc(/C=C/C(=O)NCC2COc3ccccc3O2)c(OC)c1 (stereo unspecified) | 6.8% (inactive)
O=C(Nc1ccccc1N1CCOCC1)c1cccnc1 | -1.63% (inactive)
COc1ccc(C)cc1NC(=O)c1cc2ccccc2o1 | -2.39% (inactive)
CCOCCCNc1nc2c(C)cccn2c(=O)c1/C=C1\SC(=S)N(CC(C)C)C1=O | -0.56% (inactive)
COc1ccccc1N1CCN(S(=O)(=O)CC23CCC(CC2=O)C3(C)C)CC1 (stereo unspecified) | -1.74% (inactive)
CC1CCc2nc3ccc(S(=O)(=O)N4CCC(C(=O)N5CCCCC5)CC4)cc3c(C(=O)O)c2C1 (stereo unspecified) | 7.8% (inactive)
N#CCCN1CCN(C(=S)c2ccc(-c3ccc(Cl)c(Cl)c3)o2)CC1 | 7.98% (inactive)
COc1ccc(C(=O)O/N=C(\N)Cc2ccc([N+](=O)[O-])cc2)c(OC)c1 | 5.06% (inactive)
Cc1nnc(NC(=O)c2sc3ccccc3c2Cl)s1 | 27.1% (active)
Cc1ccsc1/C=N/NC(=O)c1ccc(-n2cccc2)cc1 | -0.71% (inactive)
OCCN1CCN(CCOc2ccccc2-c2ccccc2)CC1 | -1.14% (inactive)
CSc1nc2c(c(=O)[nH]1)C(c1cccs1)C1=C(CCCC1=O)N2 (stereo unspecified) | 9.61% (inactive)
Cc1cccc(NC(=O)N2CCC(c3nc4ccccc4o3)CC2)c1 | 10% (inactive)
NNC(=O)c1cc2c(s1)-c1cc(Cl)ccc1SC2 | 3.34% (inactive)
COc1cc(/C=C2/SC(=S)N(CC(=O)Nc3nc4ccccc4s3)C2=O)cc(OC)c1OC | 6.28% (inactive)
CCCC(=O)Nc1c(-c2cccs2)c(=O)c2ccccc2n1CC | 3.31% (inactive)
CCc1cc(=O)oc2cc(C)c(CN3CCCCC3)c(O)c12 | 13.8% (inactive)
